These results are taken from ChEMBL document CHEMBL3988442, “University of Dundee, Small-Polar-MMV Screening Library” (2021).

For part of these data: Measured potencies and affinities stand elsewhere.

Holding throughout (design): scale not given: direction of the effect not stated beside the values
Test [1] concerns the target Protein translocase subunit SecA (Escherichia coli (strain K12)) (UniProt P10408). The experiment in a line: Assay to Identify E. coli SecA ATPase Inhibitors. The test is classed as functional. The note with it: 30 µM.
In test [2] the target is T1, Ubiquitin-activating enzyme e1, putative (Leishmania donovani (strain BPK282A1)) (UniProt E9BSI1).
T1 sequence (whole entry): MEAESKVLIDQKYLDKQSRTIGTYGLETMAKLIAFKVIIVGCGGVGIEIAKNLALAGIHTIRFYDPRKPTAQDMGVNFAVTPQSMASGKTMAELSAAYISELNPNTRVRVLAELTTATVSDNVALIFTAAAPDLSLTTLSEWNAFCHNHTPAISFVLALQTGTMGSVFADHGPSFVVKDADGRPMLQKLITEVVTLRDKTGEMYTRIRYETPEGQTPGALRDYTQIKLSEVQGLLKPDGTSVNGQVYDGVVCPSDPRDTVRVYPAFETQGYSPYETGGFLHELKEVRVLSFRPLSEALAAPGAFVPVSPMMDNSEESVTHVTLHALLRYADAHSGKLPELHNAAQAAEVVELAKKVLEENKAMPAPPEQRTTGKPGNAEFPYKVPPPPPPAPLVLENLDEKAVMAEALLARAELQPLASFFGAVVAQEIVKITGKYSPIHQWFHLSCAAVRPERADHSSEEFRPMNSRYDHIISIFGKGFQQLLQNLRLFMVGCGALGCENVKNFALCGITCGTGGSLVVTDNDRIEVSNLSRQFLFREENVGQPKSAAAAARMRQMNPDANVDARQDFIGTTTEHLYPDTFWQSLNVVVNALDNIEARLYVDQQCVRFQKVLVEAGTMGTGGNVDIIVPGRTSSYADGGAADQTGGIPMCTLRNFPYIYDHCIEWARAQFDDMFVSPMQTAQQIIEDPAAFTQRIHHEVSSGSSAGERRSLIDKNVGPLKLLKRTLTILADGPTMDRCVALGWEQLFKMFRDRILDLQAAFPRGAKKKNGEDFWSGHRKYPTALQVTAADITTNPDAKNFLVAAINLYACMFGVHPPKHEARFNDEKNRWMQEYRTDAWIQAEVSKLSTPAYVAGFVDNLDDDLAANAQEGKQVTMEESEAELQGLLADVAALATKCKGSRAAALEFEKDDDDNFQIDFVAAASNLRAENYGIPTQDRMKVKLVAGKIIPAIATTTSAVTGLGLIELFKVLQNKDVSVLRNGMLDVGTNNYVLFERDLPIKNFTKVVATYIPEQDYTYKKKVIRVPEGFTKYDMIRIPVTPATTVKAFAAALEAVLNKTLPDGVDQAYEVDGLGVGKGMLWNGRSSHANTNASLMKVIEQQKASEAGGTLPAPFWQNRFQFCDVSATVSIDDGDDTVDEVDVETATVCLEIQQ
The experiment in a line: Leishmania donovani Ubiquitin Activating Enzyme (LdE1). It is filed as functional. The note with it: 30 µM.

The target of test [3] is T2, Aspartate--tRNA(Asp/Asn) ligase (Mycobacterium tuberculosis (strain ATCC 25618 / H37Rv)) (UniProt P9WFW3). Also: in the data most compounds retested in dose-response had high values.
T2 sequence (whole entry): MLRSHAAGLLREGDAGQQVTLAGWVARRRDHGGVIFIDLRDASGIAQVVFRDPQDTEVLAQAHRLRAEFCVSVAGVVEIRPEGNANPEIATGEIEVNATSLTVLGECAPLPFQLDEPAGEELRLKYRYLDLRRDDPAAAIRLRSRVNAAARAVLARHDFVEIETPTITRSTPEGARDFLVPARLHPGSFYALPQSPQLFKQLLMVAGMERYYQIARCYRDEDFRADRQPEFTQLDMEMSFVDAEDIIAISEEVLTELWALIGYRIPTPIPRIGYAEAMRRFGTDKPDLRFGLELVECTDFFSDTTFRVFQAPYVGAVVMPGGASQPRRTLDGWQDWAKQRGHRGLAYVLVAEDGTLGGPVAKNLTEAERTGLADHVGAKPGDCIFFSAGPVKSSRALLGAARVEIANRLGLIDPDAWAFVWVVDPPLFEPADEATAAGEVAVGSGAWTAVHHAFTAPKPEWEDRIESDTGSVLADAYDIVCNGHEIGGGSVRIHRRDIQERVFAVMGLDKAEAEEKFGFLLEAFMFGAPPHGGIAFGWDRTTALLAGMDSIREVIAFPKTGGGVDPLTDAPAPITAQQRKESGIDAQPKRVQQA
The experiment in a line: Assay for Asp RNA synthetase-1 from Mycobacterium tuberculosis. The test is classed as functional. The note with it: 30 µM.

In test [4] the target is Sialic acid-binding Ig-like lectin 9 (Homo sapiens) (UniProt Q9Y336). The experiment in a line: Hs-Siglec9 ALPHAscreen SOP 20170721. The note with it: 10 µM.
Test [5] concerns Trypanosoma cruzi. The experiment in a line: Trypanosoma cruzi phosphomannomutase and mannose-1-phosphate guanylyltransferase assay. The test is classed as functional. The conditions noted are these: 10 µM.
For test [6], the target named is T3, Arginase-2, mitochondrial (Homo sapiens) (UniProt P78540).
T3 sequence (whole entry): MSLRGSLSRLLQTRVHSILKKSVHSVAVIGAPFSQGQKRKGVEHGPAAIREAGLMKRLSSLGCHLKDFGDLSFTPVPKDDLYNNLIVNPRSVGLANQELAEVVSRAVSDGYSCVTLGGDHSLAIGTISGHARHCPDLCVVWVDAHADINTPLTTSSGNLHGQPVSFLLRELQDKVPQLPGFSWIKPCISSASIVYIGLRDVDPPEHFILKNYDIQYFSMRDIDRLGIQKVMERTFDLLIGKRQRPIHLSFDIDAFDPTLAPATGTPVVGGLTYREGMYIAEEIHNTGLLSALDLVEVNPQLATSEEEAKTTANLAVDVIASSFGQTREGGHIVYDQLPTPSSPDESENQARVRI
The experiment in a line: in vitro enzyme assay to detect the production of urea directly proportional to the activity of Arginase II. Also: in the data most compounds retested in dose-response had high values. It is filed as functional. The note with it: 33.3 µM.

In test [7] the target is T4, Proteasome subunit beta (Trypanosoma cruzi) (UniProt O96673).
T4 sequence (whole entry): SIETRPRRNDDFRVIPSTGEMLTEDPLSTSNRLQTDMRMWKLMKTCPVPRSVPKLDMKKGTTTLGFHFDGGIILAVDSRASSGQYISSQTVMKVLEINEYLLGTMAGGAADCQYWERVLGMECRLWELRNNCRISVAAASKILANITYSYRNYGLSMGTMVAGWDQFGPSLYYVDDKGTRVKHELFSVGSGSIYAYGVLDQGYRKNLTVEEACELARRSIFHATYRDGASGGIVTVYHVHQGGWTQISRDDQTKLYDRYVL
The experiment in a line: Trypanosoma cruzi proteasome chymotrypsin-like activity (TcProtChymo) assay. Also: in the data most compounds retested in dose-response had high values. It is filed as functional. The conditions noted are these: 9.37 µM.

For test [8], the species on record is Homo sapiens. The experiment in a line: To identify inhibition of the IFN signalling (Jak-Stat) pathway via expression of an eGFP reporter gene under the control of an IFN-stimulated response element (ISRE) containing MxA promoter. The note with it: 30 µM. The test is classed as functional.
Test [9] has as its target Shiga toxin 2 (Escherichia coli O157:H7) (UniProt P09385+P09386). The experiment in a line: E. coli 0.157:H7 Shiga Toxin SOP - stx2 screening assay. The test is classed as functional. The conditions noted are these: 30 µM.
Test [10] concerns the target T5, Tyrosyl-tRNA synthetase, putative (Trypanosoma cruzi (strain CL Brener)) (UniProt Q4DSP6).
T5 sequence (whole entry): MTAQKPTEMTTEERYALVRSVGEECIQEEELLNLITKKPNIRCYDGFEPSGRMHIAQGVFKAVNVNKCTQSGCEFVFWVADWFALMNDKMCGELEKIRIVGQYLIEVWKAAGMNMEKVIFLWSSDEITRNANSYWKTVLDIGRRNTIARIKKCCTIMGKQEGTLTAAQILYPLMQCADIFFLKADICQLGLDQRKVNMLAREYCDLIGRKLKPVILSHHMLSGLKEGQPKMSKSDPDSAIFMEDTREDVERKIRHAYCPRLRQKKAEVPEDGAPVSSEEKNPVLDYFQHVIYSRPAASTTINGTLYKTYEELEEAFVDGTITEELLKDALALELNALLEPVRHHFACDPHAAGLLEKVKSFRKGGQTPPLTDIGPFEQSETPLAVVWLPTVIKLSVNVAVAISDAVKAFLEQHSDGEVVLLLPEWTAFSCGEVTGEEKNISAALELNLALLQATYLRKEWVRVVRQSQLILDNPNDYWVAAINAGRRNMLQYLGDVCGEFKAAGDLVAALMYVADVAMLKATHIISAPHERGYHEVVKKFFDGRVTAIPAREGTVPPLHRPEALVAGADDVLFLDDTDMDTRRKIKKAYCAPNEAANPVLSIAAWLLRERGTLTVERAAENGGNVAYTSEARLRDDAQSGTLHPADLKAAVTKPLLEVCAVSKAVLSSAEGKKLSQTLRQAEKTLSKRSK
The experiment in a line: Trypanosoma cruzi tyrosyl tRNA synthetase (TcYRS) _High Tyrosine SOP. Also: in the data most compounds retested in dose-response had high values. It is filed as functional. The note with it: 30 µM.

For test [11], the target named is T5, Tyrosyl-tRNA synthetase, putative (Trypanosoma cruzi (strain CL Brener)). The experiment in a line: Trypanosoma cruzi tyrosyl tRNA synthetase (TcYRS) SOP. It is filed as functional. The note with it: 30 µM.
Test [12] concerns the target Chromo domain-containing protein 1 (Saccharomyces cerevisiae (strain ATCC 204508 / S288c) (Baker's yeast)) (UniProt P32657). The experiment in a line: ScCHD-1 Enzyme Inhibition Assay. Also: in the data most compounds retested in dose-response had high values. The test is classed as functional. The note with it: 30 µM.

Sialic acid-binding Ig-like lectin 9 (Homo sapiens), sequence (Q9Y336 whole entry): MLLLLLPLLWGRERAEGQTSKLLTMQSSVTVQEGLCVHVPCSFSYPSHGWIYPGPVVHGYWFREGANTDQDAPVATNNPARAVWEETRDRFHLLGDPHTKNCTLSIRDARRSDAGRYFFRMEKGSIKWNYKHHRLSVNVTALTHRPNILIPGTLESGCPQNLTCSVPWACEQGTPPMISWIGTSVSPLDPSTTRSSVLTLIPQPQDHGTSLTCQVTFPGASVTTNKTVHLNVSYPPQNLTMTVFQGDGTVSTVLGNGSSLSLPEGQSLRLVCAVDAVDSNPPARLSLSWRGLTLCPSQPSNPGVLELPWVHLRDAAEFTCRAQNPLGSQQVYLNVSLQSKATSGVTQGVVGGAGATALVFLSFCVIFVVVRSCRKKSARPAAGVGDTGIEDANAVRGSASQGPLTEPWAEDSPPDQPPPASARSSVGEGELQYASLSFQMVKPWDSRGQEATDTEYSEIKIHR
Chromo domain-containing protein 1 (Saccharomyces cerevisiae (strain ATCC 204508 / S288c) (Baker's yeast)), sequence (P32657 whole entry, the tested form may be a part): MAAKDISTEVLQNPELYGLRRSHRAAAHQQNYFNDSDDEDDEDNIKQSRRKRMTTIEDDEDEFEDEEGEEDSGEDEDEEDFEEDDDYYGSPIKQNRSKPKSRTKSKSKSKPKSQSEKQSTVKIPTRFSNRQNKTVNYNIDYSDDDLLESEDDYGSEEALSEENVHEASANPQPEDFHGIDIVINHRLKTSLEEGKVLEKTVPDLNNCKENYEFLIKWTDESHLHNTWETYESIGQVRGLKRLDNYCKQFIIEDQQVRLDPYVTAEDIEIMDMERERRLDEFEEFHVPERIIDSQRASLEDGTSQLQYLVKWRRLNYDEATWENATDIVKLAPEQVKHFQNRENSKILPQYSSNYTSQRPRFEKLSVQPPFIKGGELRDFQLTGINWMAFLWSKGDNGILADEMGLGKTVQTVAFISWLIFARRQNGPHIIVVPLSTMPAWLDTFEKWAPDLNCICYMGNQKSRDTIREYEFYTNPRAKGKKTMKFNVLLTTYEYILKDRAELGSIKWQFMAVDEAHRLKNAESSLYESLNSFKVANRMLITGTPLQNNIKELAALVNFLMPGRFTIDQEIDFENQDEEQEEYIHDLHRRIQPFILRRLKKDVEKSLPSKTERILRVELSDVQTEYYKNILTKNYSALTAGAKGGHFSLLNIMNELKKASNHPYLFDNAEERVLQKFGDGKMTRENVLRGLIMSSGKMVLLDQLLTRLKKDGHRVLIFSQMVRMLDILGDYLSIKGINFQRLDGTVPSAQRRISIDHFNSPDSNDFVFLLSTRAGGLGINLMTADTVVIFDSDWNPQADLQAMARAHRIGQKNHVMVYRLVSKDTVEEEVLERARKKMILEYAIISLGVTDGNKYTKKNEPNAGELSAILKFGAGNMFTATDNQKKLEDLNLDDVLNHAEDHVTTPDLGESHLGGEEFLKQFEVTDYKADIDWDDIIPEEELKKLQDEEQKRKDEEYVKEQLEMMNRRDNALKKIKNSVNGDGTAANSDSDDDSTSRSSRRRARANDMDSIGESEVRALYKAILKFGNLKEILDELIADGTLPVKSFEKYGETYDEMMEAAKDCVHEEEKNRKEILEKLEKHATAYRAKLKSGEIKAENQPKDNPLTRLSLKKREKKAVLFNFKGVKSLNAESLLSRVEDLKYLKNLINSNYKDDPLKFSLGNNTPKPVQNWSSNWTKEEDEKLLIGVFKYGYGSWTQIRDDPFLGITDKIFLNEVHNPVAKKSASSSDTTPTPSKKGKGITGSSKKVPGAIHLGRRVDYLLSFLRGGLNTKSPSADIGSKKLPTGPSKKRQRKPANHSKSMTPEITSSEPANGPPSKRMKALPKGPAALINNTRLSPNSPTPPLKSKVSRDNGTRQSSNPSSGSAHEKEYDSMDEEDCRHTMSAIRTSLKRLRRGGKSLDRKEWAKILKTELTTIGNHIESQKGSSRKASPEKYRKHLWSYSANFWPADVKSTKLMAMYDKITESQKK
Protein translocase subunit SecA (Escherichia coli (strain K12)), sequence (P10408 whole entry): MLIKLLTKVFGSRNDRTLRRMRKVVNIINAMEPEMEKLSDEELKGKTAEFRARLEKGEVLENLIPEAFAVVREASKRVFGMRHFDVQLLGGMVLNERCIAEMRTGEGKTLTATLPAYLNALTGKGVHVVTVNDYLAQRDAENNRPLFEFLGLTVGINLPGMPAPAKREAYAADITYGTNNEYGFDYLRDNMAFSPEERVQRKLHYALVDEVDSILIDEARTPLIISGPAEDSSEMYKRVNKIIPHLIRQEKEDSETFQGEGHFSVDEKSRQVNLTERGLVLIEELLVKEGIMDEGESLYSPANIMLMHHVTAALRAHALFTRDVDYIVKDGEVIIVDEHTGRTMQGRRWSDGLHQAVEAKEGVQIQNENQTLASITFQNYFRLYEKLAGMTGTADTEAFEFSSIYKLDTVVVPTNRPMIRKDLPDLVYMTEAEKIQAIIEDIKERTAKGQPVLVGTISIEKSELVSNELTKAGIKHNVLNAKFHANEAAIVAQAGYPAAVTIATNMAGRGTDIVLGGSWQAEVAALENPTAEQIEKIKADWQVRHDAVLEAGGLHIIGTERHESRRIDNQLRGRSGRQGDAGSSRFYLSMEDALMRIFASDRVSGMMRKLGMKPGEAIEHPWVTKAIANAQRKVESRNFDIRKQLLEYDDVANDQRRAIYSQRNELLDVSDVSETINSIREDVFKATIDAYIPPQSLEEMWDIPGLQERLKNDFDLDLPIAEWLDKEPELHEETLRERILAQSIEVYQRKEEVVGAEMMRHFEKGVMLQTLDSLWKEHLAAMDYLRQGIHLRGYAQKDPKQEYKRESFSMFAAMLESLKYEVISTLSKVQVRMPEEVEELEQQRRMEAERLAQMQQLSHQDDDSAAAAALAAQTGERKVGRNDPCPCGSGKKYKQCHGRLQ

In the case of `CCc1ccc(CN2CCN(C)c3ncccc3C2)o1`, the Percent Effect in [1] was -8.73%; in test [2], 1.3%; in test [3] it was -0.259%; in test [4], 15.1%; in test [5] it was -1.27%; in [6], -3.24%. In addition, the Percent Effect in test [7] was 7.68%; in test [8], 6.96%; in test [9], 1.33%; in test [10] it was 3.68%; in test [11] it was -5.13%; in test [12], -4.2%.

For `COCC1CC2(CCN(Cc3ccccn3)CC2)CN1C(C)C` (stereo not given), the Percent Effect in test [1] was -6.44%; in test [2], 6.49%; in test [3] it was 4.1%; in test [4], 6.75%; in [5], 7.11%; in test [6] it was -8.1%. For the same compound, the Percent Effect in test [7] was 7.5%; in [8], 2.62%; in test [9], -1.31%; in [10], 3.68%; in test [11], 12.8%; in [12], 2.02%.

With `COc1ccc(C(=O)C2CCCN(Cc3ccc(C)o3)C2)c(OC)c1` (stereo not given), the Percent Effect in test [1] was -3.9%; in test [2], -5.41%; in [3] it was -4.91%; in test [4] it was 3.98%; in test [5] it was -2.04%; in test [6], 1.75%. In addition, the Percent Effect in [7] was 7.71%; in test [8], -5.12%; in [9] it was -2.98%; in [10], 1.6%; in [11], 7.32%; in test [12] it was 2.92%.

For the compound `COc1ccc(C(=O)C2CCCN(Cc3ccncc3)C2)c(OC)c1` (stereo not given), the Percent Effect is -6.33% in test [1]; 5.41% in test [2]; -0.276% in [3]; 12.6% in test [4]; 5.33% in test [5]; 15% in [6]. Besides, the Percent Effect in test [7] is 5.31%; in test [8], 10.7%; in [9], 11%; in [10] it was 5.85%; in test [11], 12.2%; in [12] it was 83.7%.

Take `C[C@@H]1CN(Cc2ccsc2)C[C@]12CCN(Cc1cccnc1)C2=O`: the Percent Effect in test [1] was -4.41%; in test [2], 1.3%; in test [3] it was -1.62%; in test [4], 1.42%; in test [5], -1.69%; in test [6], 1.37%. In addition, the Percent Effect in test [7] is -4.03%; in [8] it was 25.2%; in test [9], -6.36%; in test [10], 0%; in [11], -10%; in test [12], -0.115%.
